# An excerpt weighted towards active compounds, which were near 11% of everything screened.
# PI5P4Ka inh = inhibitors of human PI5P4K alpha | PI5P4Kalpha enzyme, ADP-Glo luminescence, 60 min; stronger effect = lower value | max response, % | 330,000 compounds, 1.2% hits; active means max response of -50% or lower; inconclusive means between -30% and -50%; inactive means -30% or higher; further: value at the top dose of about 77 µM; on the % scale 0 is the no-effect control and ±100 the full control effect
# Target sequence (P48426 whole entry, looked up): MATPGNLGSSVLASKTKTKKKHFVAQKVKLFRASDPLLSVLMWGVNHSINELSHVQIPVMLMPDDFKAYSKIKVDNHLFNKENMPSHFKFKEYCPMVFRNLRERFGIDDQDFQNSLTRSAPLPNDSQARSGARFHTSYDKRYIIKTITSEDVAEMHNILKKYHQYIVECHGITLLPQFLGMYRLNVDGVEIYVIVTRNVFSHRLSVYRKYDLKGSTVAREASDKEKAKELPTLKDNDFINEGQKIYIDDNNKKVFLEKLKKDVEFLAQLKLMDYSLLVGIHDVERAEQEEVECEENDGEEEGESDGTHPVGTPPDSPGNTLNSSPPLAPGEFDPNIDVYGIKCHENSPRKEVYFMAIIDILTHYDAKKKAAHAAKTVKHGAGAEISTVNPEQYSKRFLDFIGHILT
#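 Reactions run in 0.038 M HEPES pH 7.4, 0.28 mM EGTA, 0.1% CHAPS and 5% DMSO, with PI5P4Kalpha, substrate, compound and 5 microM ATP final, one hour at room temperature. Readout is ADP-Glo luminescence.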
# JMJD2A Tudor = JMJD2A Tudor domain (human) inhibition | 390,000 compounds, 4.4% hits | O75164 | Potency, µM (highest dose often 114 µM), inactives show at the highest dose activity change, negative = inhibition, most hits filed as inhibitors | AID 504339 | AlphaScreen JMJD2A-Tudor / H3K4me3 peptide binding; further: potency means the concentration at half of the fitted maximal effect; on the % scale 0 is the no-effect control and ±100 the full control effect; nearly all actives have a fitted effect of over 50% in size
# BAZ2B inh = blocks human BAZ2B | Potency, µM (doses to about 114 µM), without a hit: top-dose activity change, negative = inhibition, most hits filed as inhibitors | AID 504333 | AlphaScreen BAZ2B-H3K14Ac peptide displacement | 360,000 compounds, 4.4% hits | Q9UIF8; further: potency means the concentration at half of the fitted maximal effect; on the % scale 0 is the no-effect control and ±100 the full control effect; nearly all actives have a fitted effect of over 60% in size
#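 In this displacement format the biotinylated H3(5-23) peptide acetylated at Lys14 serves as ligand at 50 nM, with BAZ2B at 50 nM in PBS pH 7.4 containing 0.01% Tween-20. Donor and acceptor beads are 10 ug/mL final.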
# L3MBTL1 block = blocks human L3MBTL1; Q9Y468; AlphaScreen L3MBTL1–H3K9me1 peptide binding; Potency, µM (series often up to 57.1 µM), for inactives: at the highest dose activity, negative = inhibition, usual class: inhibitors; 230,000 compounds, 0.66% hits; further: potency means the concentration at half of the fitted maximal effect; on the % scale 0 is the no-effect control and ±100 the full control effect; nearly all actives have a fitted effect of over 60% in size
#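 L3MBTL1 50 nM + b-AHA-H3(1-15)K9me1 75 nM, 30 min RT; compound added, 30 min RT; streptavidin donor/Ni-chelate acceptor beads 10 ug/mL each final, 30 min RT dark; AlphaScreen read.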
# HP1b chromo inh = HP1-beta chromodomain-methylated histone interaction inhibition; P83916; Potency, µM (top dose mostly 114 µM), for the others: at the top dose activity change, negative = inhibition, hits mostly inhibitors; 390,000 compounds, 0.56% hits; AlphaScreen HP1-beta / biotin-H3K9me3 peptide binding; further: potency means the concentration at half of the fitted maximal effect; nearly all actives have a fitted effect of over 70% in size
#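 HP1-beta protein (50 nM final) preincubated 30 min at room temperature with biotinylated H3(1-18)K9me3 peptide (50 nM) in PBS pH 7.4, 0.01% Tween-20, then compound added for 30 min. AlphaScreen streptavidin donor/nickel chelate acceptor beads (10 ug/mL final), 30 min dark, luminescence read.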
# G9a inh = blocks human histone lysine methyltransferase G9a; Q96KQ7; G9a H3K9 monomethylation, AlphaScreen, 2 h; Potency, µM (titrated, usually from 102 µM), inactives show at the top dose activity, negative = inhibition, hits mostly inhibitors; 350,000 compounds, 8.8% hits; AID 504332; further: potency means the concentration at half of the fitted maximal effect; on the % scale 0 is the no-effect control and ±100 the full control effect; nearly all actives have a fitted effect of over 75% in size
# Target sequence (Q96KQ7 913-1193 limits assumed): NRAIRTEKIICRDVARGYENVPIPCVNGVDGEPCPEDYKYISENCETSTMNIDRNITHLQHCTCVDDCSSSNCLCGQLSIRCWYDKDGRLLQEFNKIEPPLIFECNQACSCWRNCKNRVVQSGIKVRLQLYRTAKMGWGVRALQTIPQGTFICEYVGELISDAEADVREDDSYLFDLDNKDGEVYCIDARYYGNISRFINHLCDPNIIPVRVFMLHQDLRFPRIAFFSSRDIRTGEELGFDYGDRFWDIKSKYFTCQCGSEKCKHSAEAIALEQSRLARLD
#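 AlphaScreen detection with an anti-monomethyl H3K9 antibody quantified product after a 2 h room-temperature reaction containing 500 nM biotinylated H3K9 peptide, 20 µM SAM and 20 nM enzyme, which had been preincubated 15 min with compound.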
# An asterisk follows results filed as active; ? = inconclusive; . = no result shown; [ ] = remark or other dose. Unless noted, the call rests on the fitted dose curve; in most records, active means well fitted inhibition curve with a large enough effect; inconclusive means small, poorly fitted or top-dose-only effect; inactive means no such curve, though single readings can be large or run the other way.
SMILES,PI5P4Ka inh,JMJD2A Tudor,BAZ2B inh,L3MBTL1 block,HP1b chromo inh,G9a inh
Oc1ccc(C23CC4CC(CC(C4)C2)C3)cc1O,0,22µM*,?,.,?,0.71µM*
COc1ccc(CCNC(=O)C(=O)NCC(c2ccco2)S(=O)(=O)c2cccs2)cc1 (stereo unspecified),.,-2%,-2%,.,52%,-3%[59 µM]
Cc1cc(-c2cccs2)c(C#N)c(=S)[nH]1,-7,7.9µM*,-20%,-1%,20%,1.6µM*
Cc1cccc(NC(=S)N/N=C/c2c[nH]c3ccccc23)c1,1,?,50µM*,-20%,?,-21%[59 µM]
O=C(NC(=S)N1CCCc2ccccc21)c1ccco1,-2,-22%,?,-8%,19%,45µM*
C1CCC(C(C[C@@H]2CCCCN2)C2CCCCC2)CC1,.,.,.,.,.,6%[21.5 µM]
CCCc1ccc(OC(C)C(=O)Nc2sc3c(c2C(=O)OC)CCCCC3)cc1 (stereo unspecified),.,16%,3%,.,?,7.9µM*
COc1ccc(-c2nn(-c3ccccc3)cc2/C=C2/SC(=S)N(CCC(=O)O)C2=O)cc1,2,20µM*,18µM*,.,35µM*,40µM*
CCOC(=O)N1CCN(CC(O)COc2ccccc2C(C)C)CC1 (stereo unspecified),2,-8%,-12%,0%,18%,11%[0.501 µM]
O=C(CCc1ccc(Oc2cc([N+](=O)[O-])cc([N+](=O)[O-])c2)cc1)N1CCCCC1,-15,56µM*,25µM*,-29%,-58%,?
O=C(CSc1nc2c([nH]c3ccccc32)c(=O)n1-c1ccc(F)cc1)NC1CCCCC1,.,-23%,1%,.,24%[57 µM],10%[59 µM]
COc1ccc(Cl)cc1C(=O)NCc1nnnn1-c1ccccc1,.,-18%,5%,.,27%[57 µM],3%[59 µM]
O=C(NNc1ccccc1C(F)(F)F)c1sccc1Cl,.,-10%,.,.,50%,.
Cc1[nH]c2ccccc2c1N=Nc1ccc(F)cc1,59,89µM*,32µM*,-2%,?,40µM*
COc1ccc(CNC(=O)COCc2cc(-c3cccs3)on2)cc1,.,2%,-1%,.,24%,-1%[59 µM]
COCc1cc(C)nc(OCC(=O)N/N=C/c2ccc(-c3cccc([N+](=O)[O-])c3)o2)c1C#N,.,.,-36%,0%,.,50µM*
Oc1ccc(NCc2cccc(OCc3ccccc3)c2)cc1,-21,50µM*,-29%,?,?,13µM*
O=C(Nc1cccc(S(=O)(=O)N2CCCC2)c1)c1cccc(OC(F)F)c1,4,-10%,-9%,-3%,31%,-36%
COc1cccc2oc3cc(C#Cc4ccccn4)ccc3c(=O)c12,-23,22µM*,40µM*,-8%,68%,.
CCCc1nn2c(=O)cc(COC(=O)c3ccccc3NC(=O)c3cccs3)nc2s1,.,-13%,-6%,.,4%,4%[59 µM]
Cc1ccc(CNC(=O)Cn2c(=O)n(-c3ccc(C)cc3)c(=O)c3c2c2cc(C)ccc2n3C)cc1,.,-6%,-22%,.,11%,-9%[59 µM]
CCN1CCN(C(=S)c2ccc(Cl)c(Cl)c2)CC1,-6,-32%,-34%,.,-30%,2.5µM*
COc1cccc(NC(=O)Cn2cc(C(=O)c3ccc(C)cc3)c(=O)c3cc(OC)ccc32)c1,.,?,-32%,-3%,21%,?
O=C(CN1CCCC1)N/N=C/c1c(O)ccc2ccccc12,-11,79µM*,28µM*,?,50%,8%
COC(=O)c1c(NC(=O)C2COc3ccccc3O2)sc2c1CCN(Cc1ccccc1)C2 (stereo unspecified),8,?,-10%,0%,11%,79µM*
SMILES,PI5P4Ka inh,JMJD2A Tudor,BAZ2B inh,L3MBTL1 block,HP1b chromo inh,G9a inh
COCC(=O)N1CCC2(CC1)CN(C(=O)Nc1ccccc1)C2,.,.,.,.,.,-1%[12.7 µM]
Clc1cccc(CN2CCC(Cc3ccccc3)CC2)c1,.,3.2µM*,50µM*,57%,?,3.5µM*
COc1ccc2nc(N3CCCC3)[nH]c2c1,.,-19%,3%,4%,26%,5.6µM*
CCN1C(=NCc2cc(OC)c(OC)c(OC)c2)N[C@@H](c2ccccc2)[C@H](C(=O)OC)[C@H]1C,.,.,-3%,5%,.,?
O=C(NC(c1ccccc1)c1ccccc1)c1ccc(Br)o1,3,-10%,12%,.,16%,-2%
COc1ccc(CNC(=O)CCCN2C(=O)c3cccnc3Oc3ccc(Cl)cc32)cc1,.,-3%,1%,.,31%,2%[59 µM]
CC(C)(C)N=C1NN=C(c2ccc(S(=O)(=O)N3CCCCC3)cc2)CS1,-5,-28%,-36%,-4%,12%,35µM*
O=c1c2c(nc3n1CCCCC3)sc1c(O)c(Br)ccc12,.,-18%,-4%,.,-5%,1.8µM*
O=C(Cc1coc2cc3c(cc12)CCC3)OCc1cc(=O)n2c(n1)sc1ccccc12,?,?,50µM*,.,?,-35%[12.7 µM]
CNC(=O)C1CCN(C(=O)N2CC(C)Oc3ccc(Cl)cc32)CC1 (stereo unspecified),.,-33%,?,.,-10%,-10%[59 µM]
Cc1nnc(C)n1/N=C/c1cc(Br)ccc1O,2,28µM*,7%,-5%,2%,10µM*
Cc1ccc2[nH]cc(/C=C/c3cc[n+](C)cc3)c2c1,1,-15%,-12%,.,-25%,45µM*
Cc1ccc(N(C(=O)c2cccc(C)c2)S(=O)(=O)c2ccc(Cl)cc2)cc1,.,-9%,2%,.,26%,14%[59 µM]
CN1C(=O)CC2(C=CC(=O)C=C2OC(=O)c2ccccc2)c2ccccc21 (stereo unspecified),.,-19%,.,.,37%,.

# Bioassay records from PubChem BioAssay.
